Experimental data published in PMC4336329 (PLoS ONE, 2015).
The whole screen tested about 310,000 compounds, of which about 2,200 (0.71%) showed an effect of 50% or more. Effects have a minus sign here. What follows is part of a selection rich in strong results, with near analogues and random picks from the rest.

Molecular target: human ether-à-go-go-related gene (hERG) potassium channel (human, UniProt Q12809)
Test: primary screen, population patch clamp on CHO cells stably expressing hERG; higher = less effect of the substance

human ether-à-go-go-related gene (hERG) potassium channel, sequence (Q12809 whole entry, looked up): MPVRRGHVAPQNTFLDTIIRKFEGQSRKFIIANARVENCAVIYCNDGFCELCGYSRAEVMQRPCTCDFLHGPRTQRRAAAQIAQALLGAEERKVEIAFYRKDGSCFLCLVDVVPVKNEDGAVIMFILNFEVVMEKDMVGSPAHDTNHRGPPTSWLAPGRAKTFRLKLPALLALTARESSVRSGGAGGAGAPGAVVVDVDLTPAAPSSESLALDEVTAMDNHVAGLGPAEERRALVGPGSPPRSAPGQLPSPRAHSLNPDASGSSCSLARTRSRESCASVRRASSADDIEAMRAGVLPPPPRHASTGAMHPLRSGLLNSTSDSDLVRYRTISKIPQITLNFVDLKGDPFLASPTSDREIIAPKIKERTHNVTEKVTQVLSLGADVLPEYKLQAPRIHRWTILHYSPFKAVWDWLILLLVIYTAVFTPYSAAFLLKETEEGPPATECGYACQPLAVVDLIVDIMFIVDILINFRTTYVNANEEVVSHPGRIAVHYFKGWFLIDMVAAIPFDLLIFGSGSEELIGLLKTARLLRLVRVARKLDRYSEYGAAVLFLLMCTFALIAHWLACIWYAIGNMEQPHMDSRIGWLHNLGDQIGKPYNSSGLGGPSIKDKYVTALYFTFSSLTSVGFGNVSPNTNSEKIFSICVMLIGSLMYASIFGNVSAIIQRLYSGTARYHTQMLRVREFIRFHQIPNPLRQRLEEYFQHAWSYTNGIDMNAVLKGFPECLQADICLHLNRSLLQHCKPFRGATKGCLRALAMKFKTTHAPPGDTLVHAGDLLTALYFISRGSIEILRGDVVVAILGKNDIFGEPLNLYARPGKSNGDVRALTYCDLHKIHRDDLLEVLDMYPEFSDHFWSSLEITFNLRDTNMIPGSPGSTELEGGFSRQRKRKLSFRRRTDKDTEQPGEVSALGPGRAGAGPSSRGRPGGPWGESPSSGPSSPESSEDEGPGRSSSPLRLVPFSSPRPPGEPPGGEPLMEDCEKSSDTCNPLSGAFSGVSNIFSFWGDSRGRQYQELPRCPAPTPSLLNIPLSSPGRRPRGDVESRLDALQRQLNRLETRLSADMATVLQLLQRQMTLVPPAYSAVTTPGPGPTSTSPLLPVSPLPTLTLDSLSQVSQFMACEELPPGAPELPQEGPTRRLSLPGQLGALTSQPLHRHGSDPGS

Structure (SMILES)	hERG current change (%, negative = inhibition) at 1uM [%]
CCC1Oc2nc(SC)nnc2-c2ccccc2N1C(=O)c1ccccc1 (centres unmarked)	11.8
CC(COc1ccccc1)N1CCC(CO)(CCc2ccccc2)CC1 (centres unmarked)	-84.8
CN(C)c1ccc(/C=C(\NC(=O)c2ccccc2)C(=O)NCCCn2ccnc2)cc1	9.45
Cc1oc(-c2ccc(Cl)cc2)nc1CN1CCCN(C(=O)c2ccco2)CC1	-57.4
Cc1ccc(Cc2cc(C)n[nH]c2=O)cc1	27.1
c1ccc(CN2CCC(Nc3nc(-c4cccs4)nc4ccccc34)CC2)cc1	10.5
CSc1n[nH]c(NC2=CC(=O)CCC2)n1	15
CC(=O)c1ccc(N2CCN(C(=O)C3CCCN3S(=O)(=O)c3cccc4nsnc34)CC2)cc1 (centres unmarked)	14.6
CCCCNC(=O)/C(=C\c1ccc([N+](=O)[O-])o1)NC(=O)c1ccccc1	-6.47
Cn1c(CC(=O)Nc2ccc(Cl)c(Cl)c2)nnc1SCC(=O)NCc1ccccc1	9.85
CSCCC(NC(=O)COc1ccccc1)C(=O)NCCOc1ccc(C)cc1 (centres unmarked)	3.41
O=c1cc(CN2CCN(C/C=C/c3ccccc3)CC2)c2cc(O)ccc2o1	-86
O=C(c1cc(F)ccc1F)N1CCC(N2CCC(C(=O)N3CCCC3)CC2)CC1	16.9
O=S(=O)(c1ccc(Cl)cc1)N1CCC(O)(CN2CCN(Cc3ccccc3)CC2)CC1	-75.6
CCOc1ccc(NC(=O)CN(C)C(=O)CSCc2ccc(C)cc2)cc1OCC	-1.27
Cl.O=C(OC1CCN(CCCl)CC1)C(c1ccccc1)c1ccccc1	15.9
Cc1cccc(NCc2nc3ccccc3n2Cc2ccccc2)c1	12
COc1ccc(C(CCNCc2ccc(N(C)C)cc2)C(C)C)cc1 (centres unmarked)	2.49
COc1ccccc1-c1noc(CSc2nc(C)cc(=O)[nH]2)n1	19.4
O=C(c1cc(F)ccc1F)C1CCCN(Cc2cccn2-c2ccccn2)C1 (centres unmarked)	-83.1
COc1cccc(OC)c1OCCCN1CCC(Cc2ccccc2)CC1.O=C(O)C(=O)O	-79.3

Structure (SMILES)	hERG current change (%, negative = inhibition) at 1uM [%]
Cc1cc(C)cc(NC(=O)CN2CCC(NC(=O)c3cccc(F)c3)CC2)c1	4.29
CC(=O)Nc1ccc(OS(=O)(=O)c2ccc(Cl)cc2)cc1	-1.62
COc1ccc(C(OCC(O)CN(C)C2CCCCC2)c2ccc(OC)cc2)cc1 (centres unmarked)	-29.3
CC(=O)Nc1ccc(S(=O)(=O)NC2(C(F)(F)F)NC(=O)N(c3ccccc3F)C2=O)cc1 (centres unmarked)	19.3
CCCNC(=O)C1CC(=O)N(c2ccc(OCC(=O)Nc3cccc(C)c3C)cc2)C1 (centres unmarked)	11
CCCCCn1c(=N)n(CC(O)COc2ccccc2OC)c2ccccc21 (centres unmarked)	-82.8
c1ccc(CSc2nnc(-c3ccco3)n2Cc2ccccc2)cc1	-6.43
C[C@@H](C(=O)NC1CCN(Cc2ccccc2)CC1)N1C(=O)N2CCc3c([nH]c4ccccc34)[C@@]2(C)C1=O	-62.1
Cc1ccc(S(=O)(=O)c2cc3c(=O)n4ccccc4nc3n(C3CCCC3)c2=N)cc1	3.8
CCN(CC)c1ccc(NC(=O)CN2CCN(c3ccccc3F)CC2)cc1	7.06
Nc1c([N+](=O)[O-])c(=O)sc2ccccc12	2.09
COc1ccc(/C=C/CN2CCN(CCc3ccccc3)C(CCO)C2)cc1 (centres unmarked)	-61.7
O=C(CSc1ccccc1)Nc1nnc(COc2ccc(Cl)cc2)s1	3.34
NC(=O)c1ccc(NC(=O)CCC(=O)c2cccs2)cc1	9.21
Cc1cc(C)nc(/N=C(\N)N(Cc2ccccc2)Cc2ccccc2)n1	-31.2
COc1ccc(OC)c(CN2CCC(CNC(=O)Nc3cccc(Cl)c3)CC2)c1	-26.3
CCCn1c2ccccc2c2cnn(CC(=O)NC3CCCC(C)C3C)c(=O)c21 (centres unmarked)	11.4
COc1ccc2nc(C)cc(N3CCOCC3)c2c1	7.31
Oc1ccc(C[C@H]2CNCCN2CCc2cccc(F)c2)cc1	7.34
CCOC(=O)CNC(=O)Cn1cnc2c(nnn2-c2cccc(Cl)c2)c1=O	-0.825
COc1ccc(C=C2c3ccccc3C(=O)c3ccccc32)c(OC)c1	7.49

Structure (SMILES)	hERG current change (%, negative = inhibition) at 1uM [%]
CCCCNC(=O)Cn1cnc2sc(C(=O)OCC)c(C)c2c1=O	8.3
N#Cc1nc(-c2ccc(Cl)cc2)oc1NCc1ccco1	18.1
COc1ccc(CCNC(=O)CCn2c(=O)c3ccccc3n(CC(=O)NCC3CCCO3)c2=O)cc1OC (centres unmarked)	9.7
Cc1cc(C)c[n+](CC(=O)c2ccc(C)c([N+](=O)[O-])c2)c1.[Br-]	4.61
CCOc1ccc(NC(=O)CN2CCN(Cc3c(F)cccc3F)CC2)cc1	-50.7
CC(Sc1nc2ccc(Br)cc2[nH]1)C(=O)O (centres unmarked)	-11.3
Cc1cc2oc(=O)cc(CN3CCN(C/C=C/c4ccccc4)CC3)c2cc1O	-67.8
O=C(Nc1cc(Cl)ccc1N1CCOCC1)c1cc2ccccc2o1	8.14
O=C(CSCc1cccc(CSCC(=O)Nc2ccccc2)n1)Nc1ccccc1	-59.7
COC(=O)C1=C(c2ccc(F)cc2OCc2ccccc2)C[C@@H]2CC[C@H]1N2C(=O)NCCNC(C)=O	16.4
CCCN1CCC[C@@H]2Cc3nc(N)ncc3C[C@H]21.Cl	8.86
CCC(Oc1ccccc1)C(=O)N(C)CC(=O)N(CC(C)C)c1c(N)n(CC(C)C)c(=O)[nH]c1=O (centres unmarked)	7.85
O=C(N/N=C/c1ccccc1)C1CCCN1C(=O)c1cc([N+](=O)[O-])cc([N+](=O)[O-])c1 (centres unmarked)	12.4
O=C(CNC(=O)c1ccccc1F)NCCc1ccc(Cl)cc1Cl	7.52
CN(C)C(=O)CN1CCN(Cc2nc(CC3CC3)no2)CC1	7.17
CC[n+]1c(/C=C/N(C)c2ccccc2)oc2ccccc21.O=S(=O)([O-])CCO	12
Cc1cc(C)c(CN2CCN(Cc3ccc(C)o3)C(CCO)C2)c(-n2cccn2)c1 (centres unmarked)	-70.9
CSc1ccc(NC(=O)NCCCN2CCN(c3ccccc3F)CC2)cc1	-12.8
COc1ccccc1C(=O)Nc1ccon1	-0.0061
Fc1ccc(NC(=S)Nc2ccc(F)c(Cl)c2)cc1Cl	7.52
CCOC(=O)C1CCN(C(=O)Cn2cc(C(=O)C3CC3)c3ccccc32)CC1	13.4

Structure (SMILES)	hERG current change (%, negative = inhibition) at 1uM [%]
CC(=O)c1cccc(CN2CCC(n3nccc3NC(=O)c3ccc4c(c3)OCO4)CC2)c1	6.25
N#Cc1ccccc1OCC(=O)N1N=C(c2cccs2)CC1c1ccco1 (centres unmarked)	-1.57
Cc1ccccc1OCC(=O)Nc1ccccc1C(=O)N1CCCCC1	-4.24
COc1ccc(NC(=O)/C=C/c2ccc(C)o2)cc1S(=O)(=O)N1CCOCC1	3.88
CCN(CC)C(=O)C(=O)c1ccn(-c2c(C)csc2C(=O)OC)c1	7.53
Cc1ccccc1OCC(O)CN1CCN(C)CC1.Cl (centres unmarked)	5.66
Cc1nc(Nc2ccc3c(c2)OCCO3)c2c(C)c(C)sc2n1	-8.61
O=C(c1cccc(S(=O)(=O)NCc2ccccc2)c1)N1CCCCC1	9.32
CC(=O)Nc1ccc(CN2CCCC(C(=O)c3cccc(C(F)(F)F)c3)C2)cc1 (centres unmarked)	7.86
CCn1ccnc1CN1CCCC(C(=O)c2cccc(C(F)(F)F)c2)C1 (centres unmarked)	1.55
COCC(=O)N1CCN(c2ccc([N+](=O)[O-])cc2)CC1	-31.5
O=[N+]([O-])c1nn(-c2ccccc2)n(O)c1=NC1CCN(Cc2ccccc2)CC1	-16
N#C/C(=C\c1c(Cl)cccc1Cl)c1nc2ccccc2o1	2.68
COc1ccc(NC(=O)CSc2nnc(Cc3ccc(C)cc3)c(=O)n2N)cc1OC	4
Cc1cc(C(=O)N/N=C/c2cccc(Cl)c2Cl)no1	3.36
O=C(O)CCSc1nc2ccccc2n1Cc1ccccc1	13.1
Cn1cccc1C(=O)NCC(c1ccc(F)cc1)N1CCOCC1 (centres unmarked)	5.02
O=C(c1ccccc1)c1ccc2c(c1)OCCOCCOCCO2	8.88
COc1ccc(-n2cc(CNC3CCN(C)CC3)c(-c3cccc(F)c3)n2)cc1	-64.4
CC(=O)Oc1ccc(/C=C(\NC(=O)c2ccco2)C(=O)NCc2ccco2)cc1	-11
